This passage reports growth results from PubChem BioAssay (NCI).

This is part of a sample that, as a whole, favours compounds with a hit. Of some 83,000 tested, about 20% had one in any assay.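 Method: cells in 96-well plates; compound added at one concentration; 48 h incubation; percent growth measured; values under 10 scored active.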 A number with no mark means an inactive call. Activity calls are given as the source filed them.

For the test, the system named is SW-620 colon. Briefly: NCI-60 one-dose screen, 48 h (100 = growth as untreated, 0 = no growth, -100 = all killed). The note with it: 10 µM unless noted.
Turning to `Fc1c[c-]c(-c2ccccn2)c(F)c1.[CH3-].[Pt+2].c1ccc([PH+](c2ccccc2)c2ccccn2)cc1`, the growth was -11.6% (active). The same measure for `CC(=O)O[C@@H]1CC[C@]2(C)[C@H]3CC[C@]4(C)C(=O)CC[C@H]4[C@@H]3C[C@@H]3SC(N)=N[C@@]32C1`: 44.1%; for `COc1cc2c(cc1OCc1ccccc1)C(CC(C)C)=[N+](C)CC2`: 93.7%; for `CC(C)=CCC[C@H](C(=O)O)[C@@H]1CC[C@]2(C)C3=C(CC[C@@]12C)[C@@]1(C)CC[C@H](O)C(C)(C)[C@@H]1CC3`: 105%. With `CC(C)=CCc1c(O)c(C(=O)CC(C)C)c(O)c2c(-c3ccccc3)cc(=O)oc12` the figure was 48.5%; with `Cc1ccc(C(Cc2ccccc2)NCCO)cc1` (stereo not drawn), 104%; with `O=C(O)CNC(=O)C(Cl)(Cl)Cl`, 94.8%.

For the compound `COC(=O)[C@@H](C)C[C@H](Cc1ccccc1)NC(=O)c1csc([C@@H](C[C@H](C(C)C)N(C)C(=O)[C@@H](NC(=O)[C@H]2CCCCN2C)c2ccc(F)cc2)OC(C)=O)n1`, the growth is 22.8%.

For `C[C@]12CC[C@H]3[C@@H](C[C@@H]4SC(Nc5ccccc5)=N[C@@]45CC(O)CC[C@]35C)[C@@H]1CCC2O` (stereo partly drawn), the growth is -19.4% (active). With `COc1ccc(/C=C\c2cc(OC)c(OC)c(OC)c2)cc1NC(=O)/C=C/c1cc(OC)c(OC)c(OC)c1` the figure was 47.6%; with `O=C(N/N=C/c1ccc(N(CCCl)CCCl)cc1)c1cccc2ccccc12`, 54.1%. The same measure for `CC(=O)O[C@H](C[C@H](C(C)C)N(C)C(=O)[C@@H](NC(=O)[C@H]1CCCCN1C)C(C)C)c1nc(C(=O)N[C@@H](Cc2ccccc2)C[C@H](C)C(=O)O)c(CCOCc2ccccc2)s1`: 28.3%. With `COc1cc2c(cc1OCCCCn1c(-c3cccs3)nc3ccccc31)N=C[C@@H]1CCCN1C2=O`, the growth was 2.49% (active).

With `C1CCC2(CC1)OOCNCOO2`, the growth was 103%. With `COC1=CC(=O)O[C@@H](/C=C/c2ccc3c(c2)OCO3)C1` the figure was 104%; with `O=C(CC1(O)C(=O)Nc2ccc(Cl)cc21)c1ccc(C(=O)NCC2CCC3(CC2)OOC2(CCCCC2)OO3)cc1` (stereo not drawn), -49% (active).

Consider `C/C(=C\c1ccn(-c2ccc(N)cc2C(F)(F)F)n1)[C@@H]1C[C@@H]2O[C@]2(C)CCC[C@H](C)[C@H](O)[C@@H](C)C(=O)C(C)(C)[C@@H](O)CC(=O)O1`, for which the growth was 23.9%. The same measure for `O=NNc1ccccn1`: 47.8%.

Regarding `N#CC1(c2ccccc2)CCN(Cc2ccccc2)CC1`, the growth was 101%. As for `CN(C)CCCOc1ccc2c(c1)c(C(=O)C(=O)NCCO)cn2Cc1ccccc1`, the growth is 105%. With `CC12CCC=CC1CCC1C2CCC2(C)C(c3ccc(=O)oc3)CCC12O` (stereo not drawn) the figure was -36.7% (active); with `CCCCOc1ccc(C(N)Cc2ccccc2)cc1` (stereo not drawn), 87.5%; with `CCC1CN1CCCCN1CC1CC` (stereo not drawn), 105%. Regarding `CC1(C)C(C(=O)c2cn(CCCCF)c3ccccc23)C1(C)C`, the growth is 99.1%. Take `Cc1cc(N(CCCl)CCCl)ccc1C=Nc1cccnc1`: the growth was 85.3%. With `COC(=O)[C@H](Cc1ccccc1)NC(=O)c1csc([C@@H](C[C@H](C(C)C)N(C)C(=O)[C@@H](NC(=O)[C@H]2CCCCN2C)C2CC2)OC(C)=O)n1` the figure was 22.8%; with `[Cl][Hg][c]1cc(Br)cc(Br)c1`, 29%; with `COc1ccc2c(c1)c(-c1nc(-c3c[nH]c4ncccc34)cs1)cn2CCCCN1CCCCC1`, -71.9% (active). With `C=COC(=O)CCN1CC1` the figure was 106%. The same measure for `COC(=O)[C@@H](C)C[C@H](Cc1ccccc1)NC(=O)c1csc([C@@H](C[C@H](C(C)C)N(C)C(=O)[C@@H](NC(=O)[C@H]2CCCCN2C)C2CCCCC2)OC(C)=O)n1`: 19.1%; for `CCOC(=O)[C@@H](C)C[C@H](Cc1ccccc1)NC(=O)c1csc([C@@H](C[C@H](C(C)C)N(C)C(=O)CNC(=O)[C@H]2CCCCN2C)OC(C)=O)n1`: 24.5%. For the compound `CC1=C(CNO)C2=C(C)C3(CC3)[C@@](C)(O)C(=O)C2=C1`, the growth was 65.7%. With `C[C@]12CCc3sc(-c4ccccc4O)nc3C1=CC[C@@H]1[C@@H]2CC[C@]2(C)C(=O)CC[C@@H]12` the figure was 103%; with `COC(=O)[C@@H](C)C[C@H](Cc1ccc2ccccc2c1)NC(=O)c1csc([C@@H](C[C@H](C(C)C)N(C)C(=O)[C@@H](NC(=O)[C@H]2CCCCN2C)C(C)C)OC(C)=O)n1`, 51.2%. With `COc1cccc(/C=C/[N+](=O)[O-])c1` the figure was 77.5%; with `CC[C@H](C)[C@H](NC(=O)c1cccn1C)C(=O)N(C)[C@H](C[C@@H](OC(C)=O)c1nc(C(=O)N[C@@H](Cc2ccccc2)C[C@H](C)C(=O)OC)cs1)C(C)C`, 26.2%; with `[Cl][Hg][n]1c(-c2ccco2)nc2ccccc21`, 80.9%.

Regarding `COc1ccc2c(c1)c(-c1nc(-c3cn(C)c4ncccc34)cs1)cn2CCCCN1CCCCC1`, the growth is -64.3% (active).
